# Reference: PubChem BioAssay (EPA / NIEHS)
# Results filed as inconclusive are left out. Calls of active or inactive are those of the source. The calls were made as follows, unless noted: active = hit-call score of the fitted dose curve at least 0.9, where 1 is the maximum; inconclusive = response in the unintended direction; inactive = score below 0.9.
# What was measured:
# [1] = ATG_GRE_CIS: Attagene CIS-FACTORIAL HepG2 Assay for human Glucocorticoid Response Elements (GRE) (AID 2282947; active = hit-call score of the fitted dose curve at least 0.9, where 1 is the maximum; inactive = score below 0.9); conditions: HepG2 GRE cis-reporter, Attagene multiplex mRNA; actives raise or lower the signal
# Procedure, shortened: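 Cells (HepG2) bearing transfected cis-promoter reporter transcription units were treated with chemical for 24 hours. Reporter mRNA was measured via RT-PCR with capillary electrophoresis, and activity was fitted in both directions relative to DMSO.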
# [2] = ATG_VDRE_CIS: Attagene CIS-FACTORIAL HepG2 Assay for human Vitamin D Receptor Element (VDRE) (AID 2282968; active = hit-call score of the fitted dose curve at least 0.9, where 1 is the maximum; inactive = score below 0.9); conditions: HepG2 VDRE cis-reporter transcription, actives raise or lower the signal
# Procedure, shortened: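 Steps: transfect HepG2 with multiple reporter transcription units; dose chemicals 24 h; isolate RNA; RT-PCR; label with 6-FAM primer extension; HpaI digest; capillary electrophoresis. Curves fitted both directions against DMSO.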
# [3] = target: Nuclear receptor subfamily 1 group I member 3 (Homo sapiens) (UniProt Q14994); assay: ATG_CAR_TRANS: Attagene TRANS-FACTORIAL HepG2 Assay for human Constitutive Androstane Receptor (CAR) (AID 2282969); conditions: HepG2 Attagene TRANS-FACTORIAL CAR reporter;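 also: activators raise reporter mRNA above DMSO so AC50 marks induction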
# Nuclear receptor subfamily 1 group I member 3 (Homo sapiens), sequence (Q14994 whole entry, looked up, the tested form may be a part): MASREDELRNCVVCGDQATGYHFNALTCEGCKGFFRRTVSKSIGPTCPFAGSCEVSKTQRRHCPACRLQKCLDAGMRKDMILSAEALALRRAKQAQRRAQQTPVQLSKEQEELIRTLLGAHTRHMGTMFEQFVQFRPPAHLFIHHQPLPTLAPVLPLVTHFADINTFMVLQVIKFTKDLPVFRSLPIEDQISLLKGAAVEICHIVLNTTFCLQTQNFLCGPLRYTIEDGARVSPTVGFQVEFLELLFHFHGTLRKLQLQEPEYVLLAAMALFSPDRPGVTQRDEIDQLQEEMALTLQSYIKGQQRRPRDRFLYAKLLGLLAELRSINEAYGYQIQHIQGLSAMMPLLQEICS
# Procedure, shortened: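 Steps: transient transfection of HepG2 with multiple GAL4-UAS reporter units; 24 h compound incubation; RNA isolation, RT-PCR, 6-FAM primer extension, HpaI digest; capillary electrophoresis. Gain-of-signal relative to DMSO negative control.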
# [4] = ATG_M_19_TRANS: Attagene TRANS-FACTORIAL HepG2 Assay for M19 Transcription Factor (Internal Marker) (AID 2282974); conditions: HepG2 Attagene TRANS-FACTORIAL M19 internal marker reporter
# Procedure, shortened: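 24 h chemical exposure of transiently transfected HepG2 (MRTU library). RNA → oligo(dT) RT → PCR → 6-FAM labelling → HpaI cut → CE fluorescence. Positive-direction fit vs DMSO baseline; background internal-marker readout.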
# [5] = target: Glucocorticoid receptor (Homo sapiens) (UniProt P04150); assay: ATG_GR_TRANS: Attagene TRANS-FACTORIAL HepG2 Assay for human Glucocorticoid Receptor (GR) (AID 2282978); conditions: HepG2 Attagene TRANS GR reporter, mRNA transcription;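 also: activators score as hits since higher reporter transcript over DMSO is fitted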
# Glucocorticoid receptor (Homo sapiens), sequence (P04150 whole entry, looked up, the tested form may be a part): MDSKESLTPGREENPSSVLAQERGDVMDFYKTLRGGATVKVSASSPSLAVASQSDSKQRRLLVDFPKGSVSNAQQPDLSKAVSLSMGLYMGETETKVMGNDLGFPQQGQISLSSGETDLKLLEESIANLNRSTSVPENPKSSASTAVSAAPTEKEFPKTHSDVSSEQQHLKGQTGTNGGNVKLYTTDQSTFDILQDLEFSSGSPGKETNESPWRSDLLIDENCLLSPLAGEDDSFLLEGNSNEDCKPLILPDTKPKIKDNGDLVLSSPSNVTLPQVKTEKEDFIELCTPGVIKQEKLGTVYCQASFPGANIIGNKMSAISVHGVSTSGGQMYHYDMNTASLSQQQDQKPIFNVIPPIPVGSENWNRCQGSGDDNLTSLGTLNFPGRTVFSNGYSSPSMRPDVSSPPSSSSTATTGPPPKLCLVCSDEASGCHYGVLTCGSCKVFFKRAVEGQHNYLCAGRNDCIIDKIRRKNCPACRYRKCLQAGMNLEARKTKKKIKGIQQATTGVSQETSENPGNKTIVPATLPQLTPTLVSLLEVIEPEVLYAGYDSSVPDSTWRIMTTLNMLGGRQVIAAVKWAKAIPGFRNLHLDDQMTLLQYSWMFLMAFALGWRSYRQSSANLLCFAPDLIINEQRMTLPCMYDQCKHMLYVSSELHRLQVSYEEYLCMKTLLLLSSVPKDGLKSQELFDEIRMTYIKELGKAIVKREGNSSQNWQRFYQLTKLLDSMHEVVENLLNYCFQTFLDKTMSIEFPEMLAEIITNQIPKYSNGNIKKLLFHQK
# Procedure, shortened: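 Transient MRTU transfection of HepG2 (GAL4-UAS reporters, exogenous NR-GAL4 chimeras), 24 h dosing. Readout: reporter transcript via RT-PCR + capillary electrophoresis fluorescence. Positive direction vs DMSO baseline.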
# [6] = target: Oxysterols receptor LXR-alpha (Homo sapiens) (UniProt Q13133); assay: ATG_LXRa_TRANS: Attagene TRANS-FACTORIAL HepG2 Assay for human Liver X Receptor alpha (LXRa) (AID 2282980); conditions: HepG2 Attagene TRANS reporter, LXRa transactivation
# Oxysterols receptor LXR-alpha (Homo sapiens), sequence (Q13133 whole entry, looked up, the tested form may be a part): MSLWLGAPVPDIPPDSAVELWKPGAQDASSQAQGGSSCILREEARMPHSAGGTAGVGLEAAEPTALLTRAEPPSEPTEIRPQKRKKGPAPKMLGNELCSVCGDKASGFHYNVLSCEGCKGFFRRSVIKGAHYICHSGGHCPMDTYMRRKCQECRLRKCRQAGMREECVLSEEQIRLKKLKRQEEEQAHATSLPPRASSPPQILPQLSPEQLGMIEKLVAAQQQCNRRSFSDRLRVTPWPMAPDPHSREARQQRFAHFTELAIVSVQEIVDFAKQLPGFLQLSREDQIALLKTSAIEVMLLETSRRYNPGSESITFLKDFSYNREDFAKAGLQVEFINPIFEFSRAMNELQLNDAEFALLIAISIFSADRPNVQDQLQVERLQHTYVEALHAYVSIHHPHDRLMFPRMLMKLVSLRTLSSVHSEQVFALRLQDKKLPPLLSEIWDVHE
# Procedure, shortened: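 HepG2 cells transiently transfected with GAL4-UAS reporter units for chimeric NR-Gal4 proteins, exposed to chemicals for 24 h. Reporter mRNA quantified by RT-PCR and capillary electrophoresis; gain of signal fitted relative to DMSO.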
# [7] = target: Oxysterols receptor LXR-beta (Homo sapiens) (UniProt P55055); assay: ATG_LXRb_TRANS: Attagene TRANS-FACTORIAL HepG2 Assay for human Liver X Receptor beta (LXRb) (AID 2282981); conditions: HepG2 Attagene TRANS GAL4-LXRb reporter, mRNA
# Oxysterols receptor LXR-beta (Homo sapiens), sequence (P55055 whole entry, looked up, the tested form may be a part): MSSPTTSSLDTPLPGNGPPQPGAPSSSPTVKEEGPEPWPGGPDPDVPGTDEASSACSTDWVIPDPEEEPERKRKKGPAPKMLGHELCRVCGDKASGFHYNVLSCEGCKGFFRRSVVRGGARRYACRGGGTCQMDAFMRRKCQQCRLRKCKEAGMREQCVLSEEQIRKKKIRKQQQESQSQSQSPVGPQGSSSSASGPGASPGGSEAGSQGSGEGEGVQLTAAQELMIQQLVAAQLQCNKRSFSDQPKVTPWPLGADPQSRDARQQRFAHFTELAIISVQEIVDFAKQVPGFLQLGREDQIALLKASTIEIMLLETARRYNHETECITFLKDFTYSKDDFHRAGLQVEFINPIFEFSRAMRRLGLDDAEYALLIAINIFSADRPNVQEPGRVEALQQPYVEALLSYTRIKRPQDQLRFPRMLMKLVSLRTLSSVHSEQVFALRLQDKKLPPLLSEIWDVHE
# Procedure, shortened: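 Measures induction of a Gal4-driven reporter transcript in HepG2 cells expressing an exogenous LXRb-Gal4 fusion. Cells are exposed to compound for 24 h before RNA isolation and RT-PCR with capillary electrophoresis detection.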
# [8] = target: human Peroxisome Proliferator-activated Receptor alpha (PPARa), PPARA (gene 5465) (UniProt Q07869); assay: ATG_PPARa_TRANS: Attagene TRANS-FACTORIAL HepG2 Assay for human Peroxisome Proliferator-activated Receptor alpha (PPARa) (AID 2283001)
# human Peroxisome Proliferator-activated Receptor alpha (PPARa), PPARA (gene 5465), sequence (Q07869 whole entry, looked up): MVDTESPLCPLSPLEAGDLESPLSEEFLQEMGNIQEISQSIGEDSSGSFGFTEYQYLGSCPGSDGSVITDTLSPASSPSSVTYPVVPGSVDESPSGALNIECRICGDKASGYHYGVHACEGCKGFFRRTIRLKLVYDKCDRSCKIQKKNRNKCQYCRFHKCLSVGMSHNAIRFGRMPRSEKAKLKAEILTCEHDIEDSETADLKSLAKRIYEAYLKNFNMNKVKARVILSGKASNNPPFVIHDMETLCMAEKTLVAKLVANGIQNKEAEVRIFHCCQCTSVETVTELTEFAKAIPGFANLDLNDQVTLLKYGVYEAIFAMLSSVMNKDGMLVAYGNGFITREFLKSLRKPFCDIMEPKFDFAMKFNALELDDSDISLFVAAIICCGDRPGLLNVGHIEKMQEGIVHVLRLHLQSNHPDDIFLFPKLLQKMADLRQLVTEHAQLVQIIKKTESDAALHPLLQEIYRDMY
# Procedure, shortened: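 Cells (HepG2) are transfected with multiple reporter transcription units, exposed to chemical for 24 h, then total RNA is reverse-transcribed and amplified. Labelled products are quantified by capillary electrophoresis; induction is referenced to DMSO.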
# [9] = target: human Peroxisome Proliferator-activated Receptor delta (PPARd), PPARD (gene 5467) (UniProt Q03181); assay: ATG_PPARd_TRANS: Attagene TRANS-FACTORIAL HepG2 Assay for human Peroxisome Proliferator-activated Receptor delta (PPARd) (AID 2283002)
# human Peroxisome Proliferator-activated Receptor delta (PPARd), PPARD (gene 5467), sequence (Q03181 whole entry, looked up, the tested form may be a part): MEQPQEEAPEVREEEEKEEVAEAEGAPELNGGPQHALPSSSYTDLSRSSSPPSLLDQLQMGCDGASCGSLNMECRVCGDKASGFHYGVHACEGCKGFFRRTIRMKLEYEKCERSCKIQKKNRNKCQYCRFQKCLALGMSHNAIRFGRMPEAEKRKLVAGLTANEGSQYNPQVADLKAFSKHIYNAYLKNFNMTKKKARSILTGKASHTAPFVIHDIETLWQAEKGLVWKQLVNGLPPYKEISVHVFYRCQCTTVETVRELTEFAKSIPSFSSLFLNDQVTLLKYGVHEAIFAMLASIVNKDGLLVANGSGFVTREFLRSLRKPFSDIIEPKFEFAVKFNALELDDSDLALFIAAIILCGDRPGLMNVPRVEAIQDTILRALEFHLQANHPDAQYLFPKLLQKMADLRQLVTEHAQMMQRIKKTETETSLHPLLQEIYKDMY
# Procedure, shortened: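 Measured quantity: GAL4-UAS reporter transcript induction in HepG2 after 24 h chemical dosing, with NR-Gal4 chimeras supplied by transient transfection. Detection by RT-PCR and capillary electrophoresis; upward fit against DMSO.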
# [10] = target: human Vitamin D Receptor (VDR), VDR (gene 7421) (UniProt P11473); assay: ATG_VDR_TRANS: Attagene TRANS-FACTORIAL HepG2 Assay for human Vitamin D Receptor (VDR) (AID 2283022)
# human Vitamin D Receptor (VDR), VDR (gene 7421), sequence (P11473 whole entry, looked up, the tested form may be a part): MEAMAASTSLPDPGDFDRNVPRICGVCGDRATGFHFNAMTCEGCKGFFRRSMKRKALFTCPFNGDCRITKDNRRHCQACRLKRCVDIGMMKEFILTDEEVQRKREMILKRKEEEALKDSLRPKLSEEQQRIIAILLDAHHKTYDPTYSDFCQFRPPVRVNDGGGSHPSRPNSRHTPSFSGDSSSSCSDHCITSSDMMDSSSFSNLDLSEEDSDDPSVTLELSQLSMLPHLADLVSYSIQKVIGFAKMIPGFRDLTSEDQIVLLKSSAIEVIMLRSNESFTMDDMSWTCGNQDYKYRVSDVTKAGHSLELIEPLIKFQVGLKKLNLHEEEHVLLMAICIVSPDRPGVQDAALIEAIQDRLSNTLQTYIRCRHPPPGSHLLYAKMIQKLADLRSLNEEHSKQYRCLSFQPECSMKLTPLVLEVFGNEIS
# Procedure, shortened: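 HepG2 cells were transiently transfected with GAL4-UAS reporter units and a chimeric VDR-Gal4 construct, then dosed for 24 hours. Reporter mRNA was quantified by RT-PCR, fluorescent labeling, HpaI digestion and capillary electrophoresis; gain of signal analysed vs DMSO.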
# [11] = target: Estrogen-related receptor gamma (Homo sapiens) (UniProt P62508); assay: ATG_ERRg_TRANS: Attagene TRANS-FACTORIAL HepG2 Assay for human Estrogen-Related Receptor gamma (ERRg) (AID 2282977); conditions: HepG2 Attagene TRANS reporter, ERRg transactivation;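 also: hits increase reporter signal over DMSO so potencies reflect activators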
# Estrogen-related receptor gamma (Homo sapiens), sequence (P62508 whole entry, looked up, the tested form may be a part): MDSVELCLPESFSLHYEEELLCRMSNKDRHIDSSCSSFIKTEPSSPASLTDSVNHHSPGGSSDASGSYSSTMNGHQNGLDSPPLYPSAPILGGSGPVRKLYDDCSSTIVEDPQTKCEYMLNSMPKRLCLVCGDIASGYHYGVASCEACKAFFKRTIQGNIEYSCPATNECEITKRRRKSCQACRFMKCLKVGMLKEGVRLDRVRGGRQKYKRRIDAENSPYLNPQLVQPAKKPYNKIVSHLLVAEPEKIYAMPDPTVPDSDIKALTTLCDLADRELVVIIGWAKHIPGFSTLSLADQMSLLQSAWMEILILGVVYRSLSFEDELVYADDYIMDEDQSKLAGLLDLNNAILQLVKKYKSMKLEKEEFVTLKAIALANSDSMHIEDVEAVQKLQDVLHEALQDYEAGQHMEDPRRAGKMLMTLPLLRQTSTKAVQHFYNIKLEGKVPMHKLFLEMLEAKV
# Procedure, shortened: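 Exogenous NR-Gal4 chimera activity measured as reporter transcript induction after 24 h in transiently transfected HepG2 cells. RNA reverse-transcribed, PCR-amplified, 6-FAM-labelled and resolved by capillary electrophoresis; increase over DMSO baseline.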
# [12] = CCTE_Harrill_HTTr_Viability_MCF7: CCTE's 6-hour Cell Viability Assessment for the High-Throughput Transcriptomics (HTTr) Platform, in MCF-7 cells cultured in DMEM + 10% fetal bovine serum, Harrill Lab (AID 2284010; active = hit-call score of the fitted dose curve at least 0.9, where 1 is the maximum; inactive = score below 0.9)
# Procedure, shortened: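 Propidium iodide exclusion, imaged by high-content analysis, gauged viability after a six-hour exposure across eight concentrations. Cells were MCF-7 grown in DMEM with 10% fetal bovine serum; fits run in both directions against DMSO.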
# [13] = CCTE_Harrill_HTTr_Apoptosis_MCF7: CCTE's 6-hour Apoptosis Assessment for the High-Throughput Transcriptomics (HTTr) Platform, in MCF-7 cells cultured in DMEM + 10% fetal bovine serum, Harrill Lab (AID 2284011; active = hit-call score of the fitted dose curve at least 0.9, where 1 is the maximum; inactive = score below 0.9)
# Procedure, shortened: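 MCF-7 cells in DMEM + 10% FBS exposed 6 h to chemicals over an eight-point dilution series. Caspase-3/7 activation imaged by high-content CellEvent Green staining; fitted bidirectionally versus DMSO.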
# [14] = ATG_PPRE_CIS: Attagene CIS-FACTORIAL HepG2 Assay for human Peroxisome Proliferator-activated Response Element (PPRE) (AID 2282958; active = hit-call score of the fitted dose curve at least 0.9, where 1 is the maximum; inactive = score below 0.9); conditions: HepG2 PPRE cis-element reporter, Attagene transcription factor profiling; actives raise or lower the signal
# Procedure, shortened: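 Read-out: fluorescent reporter mRNA fragments resolved by capillary electrophoresis after RT-PCR. HepG2 cells carried transiently transfected PPRE-driven cis reporter constructs and were dosed for 24 h; gain or loss of signal fitted relative to DMSO.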
# [15] = target: human RAR-related Orphan Receptor beta (RORb), RORB (gene 6096) (UniProt Q92753); assay: ATG_RORb_TRANS: Attagene TRANS-FACTORIAL HepG2 Assay for human RAR-related Orphan Receptor beta (RORb) (AID 2283010)
# human RAR-related Orphan Receptor beta (RORb), RORB (gene 6096), sequence (Q92753 whole entry, looked up, the tested form may be a part): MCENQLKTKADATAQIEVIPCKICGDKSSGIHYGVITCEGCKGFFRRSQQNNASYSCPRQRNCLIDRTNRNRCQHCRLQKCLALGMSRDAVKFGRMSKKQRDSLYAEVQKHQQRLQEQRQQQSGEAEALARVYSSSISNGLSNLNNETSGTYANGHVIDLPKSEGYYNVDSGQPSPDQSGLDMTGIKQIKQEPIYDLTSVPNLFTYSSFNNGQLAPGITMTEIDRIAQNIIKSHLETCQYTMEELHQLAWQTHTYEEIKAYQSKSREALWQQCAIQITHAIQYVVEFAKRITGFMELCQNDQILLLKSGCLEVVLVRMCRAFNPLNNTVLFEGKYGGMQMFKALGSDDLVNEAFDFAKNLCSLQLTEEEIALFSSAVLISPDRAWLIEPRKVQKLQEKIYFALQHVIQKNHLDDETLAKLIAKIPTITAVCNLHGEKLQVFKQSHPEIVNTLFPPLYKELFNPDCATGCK
# Procedure, shortened: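 Read-out is reporter mRNA induction, quantified by RT-PCR with fluorescent capillary electrophoresis, 24 h post-dose in transiently transfected HepG2 expressing exogenous NR-Gal4 chimera. Activity fitted upward versus DMSO.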
# [16] = TOX21_p53_BLA_p3_viability: Viability Assessment in the Tox21 HCT-116 p53 Agonism Beta-lactamase Assay, Phase 3 (AID 2283593);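 also: cells exposed to compound for 16 h before reading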
# Procedure, shortened: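 HCT-116 cells (4000/well) rested 5 h at 37C, then got DMSO compounds by pin tool (217-fold dilution) for 16 h at 37C, 5% CO2. After the bla read, CellTiter-Glo was added and luminescence read at 30 min, room temperature.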
# [17] = ATG_M_06_TRANS: Attagene TRANS-FACTORIAL HepG2 Assay for M06 Transcription Factor (Internal Marker) (AID 2282983); conditions: HepG2 Attagene TRANS M06 internal marker reporter
# Procedure, shortened: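 mRNA levels of a reporter transcript, quantified as FAM fluorescence on capillary electrophoresis, served as readout. HepG2 cells expressing exogenous GAL4-chimera reporter constructs were exposed for 24 h. Gain of signal over DMSO was evaluated.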
# [18] = target: Retinoic acid receptor alpha (Homo sapiens) (UniProt P10276); assay: ATG_DR5_RAR_CIS: Attagene CIS-FACTORIAL HepG2 Assay for human Retinoic Acid Receptor Alpha (RARE), DR5 submotif (AID 2282934; active = hit-call score of the fitted dose curve at least 0.9, where 1 is the maximum; inactive = score below 0.9); conditions: HepG2 Attagene cis-factorial RARE DR5 reporter, mRNA; actives raise or lower the signal
# Retinoic acid receptor alpha (Homo sapiens), sequence (P10276 whole entry, looked up): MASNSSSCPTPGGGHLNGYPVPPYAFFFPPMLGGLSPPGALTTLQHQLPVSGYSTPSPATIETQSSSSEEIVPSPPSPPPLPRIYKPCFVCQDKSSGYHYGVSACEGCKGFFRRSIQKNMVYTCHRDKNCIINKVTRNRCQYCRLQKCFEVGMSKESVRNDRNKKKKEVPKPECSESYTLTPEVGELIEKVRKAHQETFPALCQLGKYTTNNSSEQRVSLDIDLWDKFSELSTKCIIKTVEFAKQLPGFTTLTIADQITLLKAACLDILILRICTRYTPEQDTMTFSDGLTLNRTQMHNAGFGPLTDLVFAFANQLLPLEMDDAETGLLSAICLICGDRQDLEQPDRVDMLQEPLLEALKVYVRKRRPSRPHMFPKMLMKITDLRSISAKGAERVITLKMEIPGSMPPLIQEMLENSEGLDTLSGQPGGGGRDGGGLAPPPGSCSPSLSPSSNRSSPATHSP
# Procedure, shortened: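 Transfected HepG2 reporter cells are exposed to chemicals for 24 h. Then RNA is extracted and the DR5 element reporter transcript is measured by RT-PCR and capillary electrophoresis, with bidirectional curve fitting relative to DMSO.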
# [19] = ATG_PBREM_CIS: Attagene CIS-FACTORIAL HepG2 Assay for human Phenobarbital-responsive Enhancer Module (PBREM) (AID 2282955; active = hit-call score of the fitted dose curve at least 0.9, where 1 is the maximum; inactive = score below 0.9); conditions: HepG2 PBREM cis-reporter, Attagene multiplexed transcription; actives raise or lower the signal
# Procedure, shortened: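 Reporter mRNA read by RT-PCR, 6-FAM primer extension, HpaI digestion and capillary electrophoresis. Transfected HepG2 cells, 24 h compound exposure. Gain or loss of signal fitted bidirectionally relative to DMSO baseline.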
# [20] = ACEA_ER_AUC_viability: ACEA Biosciences xCELLigence Real-Time Cell Analysis on Estrogen Receptor Agonism for Viability (AID 2283782);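 also: hit means loss of impedance signal meaning reduced cell growth or viability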
# Procedure, shortened: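 Continuous-exposure impedance cell analysis uses T-47D cells in charcoal-stripped serum, eight 1:4 dilutions topping at 100 uM final, biological duplicate. Area under the growth curve at 80 h is fitted against DMSO baseline.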
compound,measurement,setting,value
CCCCCCOC(=O)CCCCCCCC(=O)OCCCCCC,outcome,[1],inactive
same,outcome,[2],inactive
same,outcome,[3],inactive
same,outcome,[4],inactive
same,outcome,[5],inactive
same,outcome,[6],inactive
same,outcome,[7],inactive
same,outcome,[8],inactive
same,outcome,[9],inactive
same,outcome,[10],inactive
O=C(C(=O)c1ccccc1)c1ccccc1,outcome,[1],inactive
same,outcome,[2],inactive
same,outcome,[3],inactive
same,outcome,[4],inactive
same,outcome,[11],inactive
same,outcome,[12],inactive
same,outcome,[13],inactive
CCOC(=O)c1ccccc1,AC50,[1],61.9 µM (active)
same,outcome,[14],inactive
same,outcome,[2],inactive
same,outcome,[4],inactive
same,outcome,[11],inactive
same,AC50,[5],27.9 µM (active)
same,outcome,[6],inactive
same,outcome,[7],inactive
same,outcome,[8],inactive
same,outcome,[9],inactive
same,outcome,[15],inactive
same,outcome,[16],inactive
CC[N+](CC)(CC(=O)Nc1c(C)cccc1C)Cc1ccccc1 (tested in a mixture with another compound),outcome,[17],inactive
same,outcome,[15],inactive
same,outcome,[12],inactive
same,outcome,[13],inactive
CC/C=C/CCO,outcome,[1],inactive
same,outcome,[2],inactive
same,outcome,[11],inactive
same,outcome,[6],inactive
same,outcome,[10],inactive
C=C(C)C(=O)OCCCCCC,outcome,[18],inactive
same,outcome,[1],inactive
same,outcome,[14],inactive
same,outcome,[2],inactive
same,outcome,[11],inactive
same,outcome,[5],inactive
same,outcome,[6],inactive
same,outcome,[7],inactive
same,outcome,[8],inactive
same,outcome,[15],inactive
same,outcome,[10],inactive
CC1=CCCC(C)(C)C12CCC(C)O2 (stereo not given),outcome,[4],inactive
same,outcome,[6],inactive
same,outcome,[7],inactive
same,outcome,[17],inactive
same,outcome,[15],inactive
Cc1ccccc1S(N)(=O)=O,outcome,[18],inactive
same,outcome,[1],inactive
same,outcome,[19],inactive
same,AC50,[2],26.5 µM (active)
same,outcome,[3],inactive
same,outcome,[4],inactive
same,outcome,[6],inactive
same,outcome,[7],inactive
same,outcome,[17],inactive
same,outcome,[9],inactive
same,outcome,[16],inactive
same,outcome,[20],inactive
CC(C)=CCOC(=O)c1ccccc1,outcome,[18],inactive
same,outcome,[2],inactive
same,outcome,[4],inactive
same,outcome,[11],inactive
same,outcome,[5],inactive
same,outcome,[6],inactive
same,outcome,[7],inactive
same,outcome,[9],inactive
same,outcome,[10],inactive
same,outcome,[16],inactive
O=S(=O)(O)c1cccc2ccccc12,outcome,[1],inactive
same,outcome,[14],inactive
same,outcome,[11],inactive
same,outcome,[17],inactive
same,outcome,[8],inactive
same,outcome,[9],inactive
O=C(O)c1ccccc1C(=O)O,outcome,[18],inactive
same,outcome,[1],inactive
same,outcome,[19],inactive
same,outcome,[5],inactive
same,outcome,[7],inactive
same,outcome,[17],inactive
same,outcome,[9],inactive
same,outcome,[16],inactive
same,outcome,[20],inactive
OCCOCCOCCOCCOCCO,outcome,[18],inactive
same,outcome,[14],inactive
same,outcome,[7],inactive
same,outcome,[17],inactive
same,outcome,[8],inactive
same,outcome,[9],inactive
same,outcome,[15],inactive
same,outcome,[16],inactive
CN(C)N=Nc1ccccc1,outcome,[2],inactive
same,outcome,[4],inactive
same,outcome,[11],inactive
same,outcome,[6],inactive
same,outcome,[7],inactive
same,outcome,[8],inactive
same,outcome,[9],inactive
C=CCOCC(CC)(CO)COCC=C,outcome,[18],inactive
same,outcome,[1],inactive
same,outcome,[3],inactive
same,outcome,[4],inactive
same,outcome,[7],inactive
same,outcome,[17],inactive
same,outcome,[9],inactive
same,outcome,[16],inactive
same,outcome,[20],inactive
